# MITF primary: inhibitors of human MITF | AID 1259374 | 650,000 compounds, 0.91% hits | inhibition, % at 2.6 µM | AlphaScreen MITF homodimerization, bead proximity signal; in the data active = inhibition above about 50%;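 note: 0% = vehicle wells with protein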
# TEAD-YAP inh: TEAD-YAP interaction inhibition; AID 1259422; 640,000 compounds, 1.4% hits; inhibition, % at 9.12 µM; HEK-TIYL cells, TEAD-Gal4/YAP UAS-luciferase luminescence; in the data active = inhibition above about 32%;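 note: 0% = median of test compound wells and 100% = reference inhibitor wells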
# GPR151 activ: human GPR151 activation | Q8TDV0 | activation, % at 11.2 µM | AID 1508602 | 650,000 compounds, 1% hits | PathHunter beta-arrestin GPR151 cells, luminescence; in the data active = activation above about 4.9%;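 note: 0% = median of compound wells and 100% = cells with positive control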
# FBW7 activator: human FBW7 E3 ligase activation, primary screen. 650,000 compounds, 0.13% hits. Q969H0. AlphaScreen FBW7–phospho-cyclin E peptide binding, activator screen. normalized activity (activation), % at 26.1 µM. AID 1259310; in the data active = normalized activity above about 1.9%;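 note: purified mutant Fbw7 with reduced substrate affinity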
# Target sequence (Q969H0 whole entry, looked up): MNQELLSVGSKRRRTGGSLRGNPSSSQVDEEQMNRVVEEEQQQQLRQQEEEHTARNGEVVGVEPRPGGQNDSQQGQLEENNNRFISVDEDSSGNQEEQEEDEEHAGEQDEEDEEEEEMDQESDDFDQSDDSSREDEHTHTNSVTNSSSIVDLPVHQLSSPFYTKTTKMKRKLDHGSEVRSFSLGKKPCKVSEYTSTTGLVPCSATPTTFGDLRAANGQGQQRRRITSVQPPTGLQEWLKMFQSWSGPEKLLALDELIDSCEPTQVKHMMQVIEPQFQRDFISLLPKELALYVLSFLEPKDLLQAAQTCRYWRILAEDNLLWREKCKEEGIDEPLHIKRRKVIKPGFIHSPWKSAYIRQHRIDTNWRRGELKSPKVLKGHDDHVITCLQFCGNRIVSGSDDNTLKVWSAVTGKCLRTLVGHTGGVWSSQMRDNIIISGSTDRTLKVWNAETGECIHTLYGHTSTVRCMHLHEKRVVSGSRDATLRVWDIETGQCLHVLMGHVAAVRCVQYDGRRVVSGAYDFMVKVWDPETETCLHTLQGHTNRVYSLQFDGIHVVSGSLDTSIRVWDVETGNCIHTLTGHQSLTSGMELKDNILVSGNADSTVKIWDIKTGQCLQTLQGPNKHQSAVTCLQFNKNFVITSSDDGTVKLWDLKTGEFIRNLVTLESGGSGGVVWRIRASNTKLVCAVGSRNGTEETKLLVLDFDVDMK
# * hit, by the source's call; x = no result given. Shown are actives, neighbours in structure and some others; about 3.4% of the full set was active somewhere.
SMILES,MITF primary,TEAD-YAP inh,GPR151 activ,FBW7 activator
CCCCN1C(=O)c2c(Oc3ccccc3OC)cc([N+](=O)[O-])cc2Oc2ccccc21,-11,-4,-1,0
OCC1CCCN1c1nc(Nc2ccccc2)c2ncn(-c3ccsc3)c2n1 (stereo not drawn),3,36*,-1,0
OC[C@@H]1CCCN1c1ccnc2c(-c3ccc(F)c(Cl)c3)cnn12,17,83*,-2,0
C[C@H]1O[C@@H](O[C@H]2[C@@H](O)C[C@H](O[C@H]3[C@@H](O)C[C@H](O[C@H]4CC[C@@]5(C)[C@H](CC[C@@H]6[C@@H]5C[C@@H](O)[C@]5(C)[C@@H](C7=CC(=O)OC7)CC[C@]65O)C4)O[C@@H]3C)O[C@@H]2C)C[C@H](O)[C@@H]1O,8,x,0,0
COc1cc(/C=C2\SC(=S)N(CCCC(=O)O)C2=O)ccc1O,5,62*,2,0
Cc1[nH]n(-c2ccccc2)c(=O)c1/C=N/N/C(=N/c1ccccn1)c1ccccn1,52*,12,2,-1
CC(C)C(=O)Nc1ccc2oc(-c3ccccc3F)nc2c1,-6,72*,-4,0
CCOc1ccc(NC(=O)Cn2cnc3scc(-c4ccccc4)c3c2=O)cc1,16,10,-1,0
O=[N+]([O-])c1ccc(O)cc1CN1CCN(C/C=C/c2ccccc2)CC1,1,5,1,0
O=c1oc2ccccc2cc1-c1cn2c(n1)sc1ccccc12,-4,80*,0,0
COCCOC(=O)N1CCC(C(=O)N(C)C(c2ccccc2)c2ncccc2C)CC1 (stereo not drawn),0,3,0,0
COC(CNC(=O)c1cc(Br)c(Br)[nH]1)OC,9,-10,1,0
COC(=O)C1=C(C)NC(=O)NC1c1cc(Cl)cc(Cl)c1OC (stereo not drawn),4,2,-2,0
N#CC1=C(N)N(c2ccccc2)S(=O)(=O)c2cc([N+](=O)[O-])ccc21,14,56*,-1,0
CCOC(=O)CNC(=O)CSc1ncnc2scc(-c3ccc(Cl)cc3)c12,-1,-10,-1,0
COc1ccc(C(=CCl)c2ccc(OC)cc2)cc1,-9,42*,2,0
COc1ccc(CCNc2nc(Nc3cccnc3)nc3c2ncn3-c2ccsc2)cc1,-10,65*,-3,0
O=C(Nc1ccc(N2CCOCC2)cc1)c1cccc(-n2cc(-c3nc4ccccc4o3)cn2)c1,-5,-6,-1,2.4*
COc1ccc(-c2nc(NCCc3ccc(O)cc3)c3ncn(-c4ccsc4)c3n2)cc1,12,56*,2,0
Cc1nn(C)cc1CN(C)C(Cc1ccccc1F)C1CCN(C(=O)CC2CC2)CC1 (stereo not drawn),10,1,0,0
CC(=O)c1cccc(-c2nc(Nc3ccc(N4CCOCC4)cc3)c3ncn(-c4ccsc4)c3n2)c1,-4,17,-1,0
COc1cc(NS(=O)(=O)c2ccc(OC)c(C)c2C)c(OC)cc1Cl,5,54*,-1,0
CCOC(=O)c1cnc(SCc2nc(N)nc(Nc3ccccc3)n2)nc1N,0,13,3,0
COCCNc1ccnc2c(-c3ccc(F)c(Cl)c3)cnn12,2,-1,0,1.9*
CCN1CCN(Cc2ccc(NC(=O)Nc3ccccc3)cc2)CC1,3,52*,0,0
SMILES,MITF primary,TEAD-YAP inh,GPR151 activ,FBW7 activator
CCn1c(C)cc(/C=C2/NC(=O)N(c3ccccc3)C2=O)c1C,2,33*,-1,0
CCOc1ccc(CSc2n[nH]c(C)n2)cc1,5,88*,-4,0
Nc1ccc(-c2nc3cc([N+](=O)[O-])ccc3o2)cc1,3,-39,-2,0
CN1C(=O)C(CC(=O)Nc2cccc(Cl)c2)N(NC(=O)c2ccccc2)C1=S (stereo not drawn),-14,9,0,0
OCC1CCCN1c1nc(Nc2ccc3c(c2)OCO3)c2ncn(-c3ccsc3)c2n1 (stereo not drawn),22,34*,-2,0
COc1ccc(-c2nnc(SCC(=O)c3ccccc3F)o2)cc1,13,-21,-1,0
O=C(COC(=O)c1ccccc1Cl)Nc1ccccc1N1CCOCC1,-5,6,0,0
O=C(NCc1ccncc1)c1ccc(CN2CCc3ccccc3C2)cc1,-3,14,1,0
O=C(Nc1cccc(O)c1)c1cc(-c2cccs2)on1,13,77*,-4,1
COc1ccc(CC(=O)Nc2ncc(Cc3cccc4ccccc34)s2)cc1,-2,7,1,0
COc1ccc(CCNc2cc(-c3c(C)nn(C)c3C)nc(N)n2)cc1,-5,50*,1,0
Cc1ccc(NC(=O)Cn2c(-n3nc(C)cc3C)nc(C)cc2=O)cc1,4,43*,-1,1
Cc1ccccc1CNC(=O)C(C)n1nc(C)c2sc3ccccc3c2c1=O (stereo not drawn),16,9,0,0
Cc1ccc(-c2nnc(Cc3ccccc3)o2)cc1,-10,-58,-2,0
Cc1sc2ncnc(NCCc3ccc(S(N)(=O)=O)cc3)c2c1C,-1,37*,1,0
Nc1nonc1-c1nc2ccccc2n1CC(=O)Nc1ccccc1C(F)(F)F,3,34*,-1,0
CC(=O)c1cccc(-c2nc(NCc3cccc(C(F)(F)F)c3)c3ncn(C4CCCCC4)c3n2)c1,6,-7,0,0

# High-throughput results deposited in PubChem BioAssay by The Scripps Research Institute Molecular Screening Center.
